For one assay, the system named is Staphylococcus aureus. The assay can be described thus: Antibacterial activity against Staphylococcus aureus MRSA ATCC 43300 (CO-ADD:GP_020); MIC in CAMBH media using NBS plates, by Resazurin F(560/590). The format is functional. Conditions: Concentration 20 uM, ASSAY_TEST Inhibition of Bacterial Growth, detection method Resazurin, Fluorescence (ex560/em590), MEDIA CAMHB, plate type 384well, CORNING #3640, time 18 hr.

The next assay deals with Acinetobacter baumannii. The assay can be described thus: Antibacterial activity against Acinetobacter baumannii ATCC 19606 (CO-ADD:GN_034); MIC in CAMBH media using NBS plates, by Resazurin F(560/590). The format is functional. The conditions noted are these: Concentration 20 uM, ASSAY_TEST Inhibition of Bacterial Growth, detection method Resazurin, Fluorescence (ex560/em590), MEDIA CAMHB, plate type 384well, CORNING #3640, time 18 hr.

For a further assay, the system named is Escherichia coli. The assay can be described thus: Antibacterial activity against Escherichia coli ATCC 25922 (CO-ADD:GN_001); MIC in CAMBH media using NBS plates, by Resazurin F(560/590). It is filed as functional. The conditions noted are these: Concentration 20 uM, ASSAY_TEST Inhibition of Bacterial Growth, detection method Resazurin, Fluorescence (ex560/em590), MEDIA CAMHB, plate type 384well, CORNING #3640, time 18 hr. A general note: Resazurin is reduced to fluorescent resorufin, in cell work by metabolically active cells.

The test system of another assay is Klebsiella pneumoniae. Conditions: Concentration 20 uM; ASSAY_TEST Inhibition of Bacterial Growth; detection method Absorption (OD600); MEDIA CAMHB; plate type 384well; NBS; CORNING #3640; time 18 hr.
Another assay deals with Candida albicans. Conditions: 20 µM.
The subject of a further assay is Cryptococcus neoformans. Conditions: Concentration 20 uM; ASSAY_TEST Inhibition of Fungal Growth; detection method Resazurin; Absorption (OD600-OD570); plate type 384well; NBS; CORNING #3640.

For part of these data: Entries with a potency or affinity are not part of this list.

Inhibition data for 24 molecules are collected here from ChEMBL document CHEMBL4296182, “CO-ADD screening of NIH NCI Diversity Set V”.

Usually Inhibition stands for the change of the read-out against control, counted positive when it falls. With `COc1c(OP2(=S)OCC(C)(C)CO2)cnn(C2CCCCC2)c1=O`, the Inhibition in the assay with Staphylococcus aureus is 22.66%; in the assay with Acinetobacter baumannii, -7.99%; in the assay with Escherichia coli, 17.33%; in the assay on Klebsiella pneumoniae, 10.42%; in the assay on Candida albicans, -1.61%; with Cryptococcus neoformans, -6%.
For the molecule `O=C(NC(=O)c1c(F)cccc1F)Nc1cc(Cl)c(F)c(Cl)c1F` [TEFLUBENZURON], the Inhibition was 1.58% in the assay on Staphylococcus aureus; -16.27% with Acinetobacter baumannii; 15.1% with Escherichia coli; 2.21% in the assay on Klebsiella pneumoniae; -1.38% with Candida albicans; -2.13% in the assay on Cryptococcus neoformans.
Consider `OCC1CN1C1CCCCC1` (centres undefined), for which the Inhibition was -3.39% with Staphylococcus aureus; -14.33% in the assay on Acinetobacter baumannii; 0.67% in the assay on Escherichia coli; 26.1% in the assay with Klebsiella pneumoniae; 2.25% in the assay with Candida albicans; -2.3% in the assay on Cryptococcus neoformans.
Consider `CCC(CO)NC(=O)C1C=C2c3cccc4[nH]cc(c34)CC2N(C)C1` (centres undefined), for which the Inhibition in the assay with Staphylococcus aureus is 1.02%; in the assay on Acinetobacter baumannii it was 14.09%; in the assay with Escherichia coli, -11.63%; in the assay on Klebsiella pneumoniae, 10.28%; with Candida albicans, -0.04%; in the assay with Cryptococcus neoformans it was 5.57%.
Regarding `CC(C)NC1C2CCC(CC2)C1(O)c1ccc(Cl)c(Cl)c1.CS(=O)(=O)O` (centres undefined), the Inhibition in the assay with Staphylococcus aureus was 8.47%; with Acinetobacter baumannii, -0.12%; in the assay with Escherichia coli, 14.13%; in the assay with Klebsiella pneumoniae it was 12.75%; in the assay on Candida albicans it was 0.41%; in the assay on Cryptococcus neoformans, -1.76%.
For the molecule `O=C1C[C@@H]2OCC=C3C[N+]4([O-])CC[C@]56c7ccccc7N1[C@H]5[C@H]2[C@H]3C[C@@H]64` (some centres undefined), the Inhibition with Staphylococcus aureus was -3.57%; with Acinetobacter baumannii it was -14.45%; in the assay with Escherichia coli, 1.56%; in the assay on Klebsiella pneumoniae it was 13.5%; in the assay with Candida albicans, 3.06%; in the assay with Cryptococcus neoformans it was -6.02%.
As for `CC(C)OC1CCCC(O)C1CC(=O)O` (centres undefined), the Inhibition is 1.66% in the assay on Staphylococcus aureus; -13.22% in the assay with Acinetobacter baumannii; 6.88% with Escherichia coli; -1.53% in the assay on Klebsiella pneumoniae; -0.2% in the assay on Candida albicans; -7.06% in the assay on Cryptococcus neoformans.
As to `CCOC(=O)c1ccc2nc(-c3ccc(S(=O)(=O)F)cc3)cc(O)c2c1`, the Inhibition with Staphylococcus aureus is 10.74%; with Acinetobacter baumannii it was 13.99%; with Escherichia coli it was 0.41%; in the assay on Klebsiella pneumoniae it was 7.81%; in the assay on Candida albicans, 1.06%; with Cryptococcus neoformans, -10.46%.
Regarding `CCN(CC)c1ccc(C=C2C(=O)NC(=S)NC2=O)cc1`, the Inhibition is -20.45% in the assay on Staphylococcus aureus; -4.05% with Acinetobacter baumannii; -18.35% with Escherichia coli; 3.93% in the assay with Klebsiella pneumoniae; 19.4% in the assay with Candida albicans; 12.5% with Cryptococcus neoformans.
In the case of `CN1CCN(c2nc(N)cc(O)n2)CC1`, the Inhibition in the assay on Staphylococcus aureus was -8.8%; in the assay on Acinetobacter baumannii, 13.73%; with Escherichia coli, 3.5%; in the assay on Klebsiella pneumoniae, 7.87%; in the assay with Candida albicans, 7.43%; with Cryptococcus neoformans, -4.09%.
As to `O=c1cccc2n1C[C@H]1CNC[C@H]2C1`, the Inhibition with Staphylococcus aureus was 0.43%; in the assay on Acinetobacter baumannii it was -9.28%; in the assay on Escherichia coli, 4.51%; in the assay on Klebsiella pneumoniae it was 2.72%; in the assay with Candida albicans, 0.25%; in the assay on Cryptococcus neoformans, -10.24%.
Regarding `O=C(O)CCCC[C@@H]1SC[C@@H]2NC(=O)N[C@@H]21` [BIOTIN], the Inhibition is 10.18% in the assay with Staphylococcus aureus; -16.1% in the assay with Acinetobacter baumannii; 8.51% with Escherichia coli; 5.79% in the assay on Klebsiella pneumoniae; 1.63% in the assay with Candida albicans; -9.23% with Cryptococcus neoformans.
For the molecule `COc1cc(C=C2C(=O)NC(=O)NC2=O)ccc1O`, the Inhibition was 11.9% in the assay on Staphylococcus aureus; 5.89% in the assay with Acinetobacter baumannii; 0.28% with Escherichia coli; 15.76% with Klebsiella pneumoniae; 1.49% in the assay on Candida albicans; -7.52% in the assay with Cryptococcus neoformans.
Turning to `CC1CC(C)OP(=O)(OCCC#N)O1` (centres undefined), the Inhibition in the assay with Staphylococcus aureus was 11.79%; in the assay with Acinetobacter baumannii, -12.84%; with Escherichia coli, 9.51%; with Klebsiella pneumoniae, 9.69%; in the assay with Candida albicans, -4.51%; in the assay with Cryptococcus neoformans it was -8.12%.
With `COc1ccc2c(c1O)[C@]13CCN(C)[C@H](C2)[C@@H]1CCC(=O)C3`, the Inhibition in the assay with Staphylococcus aureus is -1.15%; in the assay on Acinetobacter baumannii, -13.17%; in the assay on Escherichia coli it was 7.37%; in the assay on Klebsiella pneumoniae, 14.9%; in the assay on Candida albicans, 0.05%; in the assay on Cryptococcus neoformans, -12.71%.
As to `O=P(Oc1ccccc1)(Oc1ccccc1)c1ccccc1`, the Inhibition was 1.14% in the assay on Staphylococcus aureus; -14.38% in the assay with Acinetobacter baumannii; 1.1% with Escherichia coli; 1.03% in the assay with Klebsiella pneumoniae; 4.45% with Candida albicans; -2.59% with Cryptococcus neoformans.
For `O=C1N(c2nncs2)CCN1[N+](=O)[O-]`, the Inhibition with Staphylococcus aureus is 11.64%; with Acinetobacter baumannii it was 7.25%; in the assay on Escherichia coli, 7.74%; in the assay on Klebsiella pneumoniae, 10.14%; in the assay with Candida albicans, 2.04%; in the assay with Cryptococcus neoformans, -14.15%.
With `Nc1nc(N)c2cnnn2n1`, the Inhibition with Staphylococcus aureus was -6.46%; in the assay on Acinetobacter baumannii, -8.05%; with Escherichia coli it was -17.28%; with Klebsiella pneumoniae, 8.25%; in the assay on Candida albicans, 5.35%; in the assay with Cryptococcus neoformans it was 23.1%.
`O=C(O)CN1C(=O)CN=C(c2ccccn2)c2cc(Cl)ccc21`: the Inhibition in the assay on Staphylococcus aureus is 15.35%; with Acinetobacter baumannii it was 8.33%; in the assay on Escherichia coli, -0.79%; in the assay on Klebsiella pneumoniae, 10.65%; with Candida albicans, 1.18%; in the assay with Cryptococcus neoformans it was 0%.
With `COc1cccc2c1C(=O)c1c(O)c3c(c(O)c1C2=O)C[C@@](O)(/C(C)=N\O)C[C@@H]3OC1CC(N)C(O)C(C)O1.Cl` (some centres undefined), the Inhibition with Staphylococcus aureus was -16.23%; in the assay on Acinetobacter baumannii, -1.97%; with Escherichia coli it was 2.23%; with Klebsiella pneumoniae, 11.93%; with Candida albicans it was -6.16%; in the assay on Cryptococcus neoformans, -5.57%.
As to `CN1CCc2cc3c(cc2C1)OCO3`, the Inhibition was -5.07% in the assay with Staphylococcus aureus; -14.77% in the assay on Acinetobacter baumannii; 11.12% in the assay on Escherichia coli; 3.04% in the assay with Klebsiella pneumoniae; 1.35% in the assay on Candida albicans; -8.47% with Cryptococcus neoformans.
In the case of `O=C(Nc1ccc(F)cc1)Oc1cccnc1O`, the Inhibition with Staphylococcus aureus was 10.32%; with Acinetobacter baumannii it was 2.12%; with Escherichia coli, 1.72%; with Klebsiella pneumoniae, 11.14%; in the assay with Candida albicans, 5.85%; in the assay with Cryptococcus neoformans it was -4.36%.
In the case of `CC(=O)OC1CCC2(C)C(CCC3C2CC(=O)C2(C)C3CC(N3CC3)C2C(C)=O)C1` (centres undefined), the Inhibition was -6.66% in the assay with Staphylococcus aureus; -5.39% in the assay on Acinetobacter baumannii; 9.74% in the assay with Escherichia coli; 4.84% in the assay on Klebsiella pneumoniae; -0.96% in the assay with Candida albicans; -1.15% in the assay with Cryptococcus neoformans.
Turning to `CN1C(=O)NC(=O)C(/N=N/c2ccc(Cl)cc2)C1=O` (centres undefined), the Inhibition with Staphylococcus aureus is 11.94%; with Acinetobacter baumannii, 12.18%; in the assay on Escherichia coli, 3.45%; with Klebsiella pneumoniae, 13.9%; in the assay on Candida albicans it was 1.14%; in the assay on Cryptococcus neoformans it was -3.1%.
